The campaign covered roughly 310,000 compounds. About 14,000 (4.5%) showed an effect of 50% or more. The effect is printed as a negative number. The list comes from a sample in which strong results are over-represented; it also holds similar structures and randomly drawn compounds.
Each molecule was assayed against human ether-à-go-go-related gene (hERG) potassium channel (human, UniProt Q12809) (assay: primary screen, population patch clamp on CHO cells stably expressing hERG; higher = less effect of the substance).
Chain of human ether-à-go-go-related gene (hERG) potassium channel (Q12809 whole entry, looked up): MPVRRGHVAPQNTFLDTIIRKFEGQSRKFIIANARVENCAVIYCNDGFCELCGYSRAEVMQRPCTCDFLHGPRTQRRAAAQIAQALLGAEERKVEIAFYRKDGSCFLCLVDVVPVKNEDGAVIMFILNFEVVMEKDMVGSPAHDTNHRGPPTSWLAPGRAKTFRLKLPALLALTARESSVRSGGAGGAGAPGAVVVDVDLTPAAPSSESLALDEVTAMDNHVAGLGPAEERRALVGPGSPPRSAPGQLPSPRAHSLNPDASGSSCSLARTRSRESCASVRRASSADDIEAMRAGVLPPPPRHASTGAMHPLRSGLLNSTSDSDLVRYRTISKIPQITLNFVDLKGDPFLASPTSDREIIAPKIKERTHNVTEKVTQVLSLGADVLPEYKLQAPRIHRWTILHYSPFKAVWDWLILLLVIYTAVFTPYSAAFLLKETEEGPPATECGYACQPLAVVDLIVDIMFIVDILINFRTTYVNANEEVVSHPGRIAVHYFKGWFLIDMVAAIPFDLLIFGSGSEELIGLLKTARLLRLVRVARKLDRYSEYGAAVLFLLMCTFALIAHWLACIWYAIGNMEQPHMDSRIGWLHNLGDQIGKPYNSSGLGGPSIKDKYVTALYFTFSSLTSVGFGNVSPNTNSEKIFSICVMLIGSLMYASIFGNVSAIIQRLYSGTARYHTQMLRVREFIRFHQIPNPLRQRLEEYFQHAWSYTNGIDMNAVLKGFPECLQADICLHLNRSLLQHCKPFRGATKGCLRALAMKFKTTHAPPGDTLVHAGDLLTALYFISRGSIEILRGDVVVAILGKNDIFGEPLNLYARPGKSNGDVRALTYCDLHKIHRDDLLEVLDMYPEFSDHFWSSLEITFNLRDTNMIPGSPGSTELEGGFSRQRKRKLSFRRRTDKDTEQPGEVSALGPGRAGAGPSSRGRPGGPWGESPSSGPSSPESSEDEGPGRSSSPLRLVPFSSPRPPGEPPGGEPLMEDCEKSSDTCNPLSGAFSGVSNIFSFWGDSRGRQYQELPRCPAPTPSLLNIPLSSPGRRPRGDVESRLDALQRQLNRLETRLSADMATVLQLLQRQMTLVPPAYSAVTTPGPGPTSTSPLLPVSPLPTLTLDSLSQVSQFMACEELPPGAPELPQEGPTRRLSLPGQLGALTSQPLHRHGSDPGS
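Also: peak tail current of the secondary pulse compared with the same well before compound.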

Row | Compound | hERG current change (%, negative = inhibition) at 10uM [%]
1 | Cc1ccccc1C(=O)N1CCCC(N2CCN(Cc3ccc4c(c3)OCO4)CC2)C1 (stereo not shown) | -11.7
2 | C=CCNC(=O)c1cc(-c2ccncc2)nc2c(C)cc(C)cc12 | -43.5
3 | O=C(Nc1ccc(F)cc1F)C1CCCN1S(=O)(=O)c1ccc(-c2ccc(=O)[nH]n2)s1 (stereo not shown) | -33.5
4 | C/C=C/c1cc(CN2CCN(c3ccccc3)CC2)c(O)c(OC)c1 | -32
5 | CC(C)Cc1ccc(CN2CCCC(NC(=O)Cn3cnnn3)C2)cc1 (stereo not shown) | -26.5
6 | Cc1cc(C(=O)Nc2nc3ccc(Cl)cc3s2)nn1C | 5.89
7 | Cc1cc(C(=O)COC(=O)CC2Sc3ccccc3NC2=O)c(C)n1-c1ccccc1 (stereo not shown) | 28
8 | COc1ccc(CC(=O)NCC2CCCN(Cc3ccc(OC)cc3F)C2)cc1 (stereo not shown) | -36.9
9 | COc1ccc(C(OCC(O)CN(C)C2CCCCC2)c2ccc(OC)cc2)cc1 (stereo not shown) | -69.8
10 | COc1ccc(/C=N\NC(=O)c2cc(O)c(O)c(O)c2)cc1CN1CCN(c2ccc(F)cc2)CC1 | 14.6
11 | CC(C)c1ccc(OCC(=O)N(Cc2ccco2)C2CCS(=O)(=O)C2)cc1 (stereo not shown) | -79.4
12 | COc1ccc(C2SCC(=O)N2c2c(C)n(C)n(-c3ccccc3)c2=O)cc1OC (stereo not shown) | 13.6
13 | Cc1cc(C)cc(N(C(=O)c2ccco2)C(C(=O)NC2CCCC2)c2ccncc2)c1 (stereo not shown) | 9.94
14 | Cc1cccc(NC(=O)CCN2C(=O)C3C4C=CC(C4)C3C2=O)n1 (stereo not shown) | 5.71
15 | CC(=O)c1cc(-c2ccccc2)n(CCC(=O)NC2CCCC2)c1C | 0.876
16 | Cc1cccn2c(=O)c3cc(C(=O)NCCN4CCOCC4)c(=N)n(Cc4cccnc4)c3nc12 | -18.4
17 | COC1c2ccccc2C(=O)N1Cc1ccc(F)cc1 (stereo not shown) | 5.48
18 | CN(CC1CCN(CCc2cccc(C(F)(F)F)c2)CC1)C(=O)c1ccccc1 | -68.5
19 | O=C(NCCCn1ccnc1)C(=O)Nc1ccccc1 | 11.8
20 | CCCN(CC(=O)Nc1ccccc1OC)C(=O)Cc1ccc2c(c1)CCC2 | -18.1
21 | C=CCNC(=O)c1ccc(Cl)cc1Cl | 11.8
22 | c1ccc(-c2cccc(-c3ccccc3)n2)cc1 | 18.4

Row | Compound | hERG current change (%, negative = inhibition) at 10uM [%]
23 | CCc1ccc(OCC(=O)NC(=S)Nc2ccc(S(=O)(=O)NC3CCCCC3)cc2)cc1 | 19.9
24 | COc1ccc(C=Nc2cccc3ncccc23)cc1 | 4.44
25 | O=C(c1cc(COc2cccc(C(F)(F)F)c2)on1)N1CCC(c2ccccc2)CC1 | 6.79
26 | Cc1cccc(Oc2coc3cc(OC(=O)c4cncc(Br)c4)ccc3c2=O)c1 | -5.03
27 | CCCCCCc1cc2cc(C(=O)OCC)c(=O)oc2cc1O | 23.3
28 | O=C(COC(=O)c1cc([N+](=O)[O-])ccc1N1CCOCC1)c1ccccc1 | -20.1
29 | CCc1ccc2ncc(S(=O)(=O)c3ccc(C)c(C)c3)c(N3CCCC3)c2c1 | 0.769
30 | COc1ccc(CN2CCN(C3CCOCC3)CC2CCO)c(C)c1C (stereo not shown) | -12.4
31 | CCCn1nc2cc(C(=O)NC3CCCc4ccccc43)ccc2c1OCC (stereo not shown) | -8.93
32 | O=C(NCc1cccnc1)c1nc(-c2ccccc2)n(-c2ccccc2)n1 | -14.7
33 | CC1CCN(S(=O)(=O)c2ccc3c(c2)N(CC(=O)NCCCN2CCCC(C)C2)C(=O)CO3)CC1 (stereo not shown) | -8.35
34 | CN(c1ccccc1)S(=O)(=O)c1cc(C(=O)OCC(=O)N2CCN(C(=O)c3ccco3)CC2)ccc1Cl | -68.3
35 | Cc1ncc(CN2CCN(C3CCCC3)C(CCO)C2)s1 (stereo not shown) | 27.6
36 | NC(=O)C1CCCN(Cc2ccc(Cl)cc2)C1 (stereo not shown) | 0.421
37 | CN(C(=O)COC(=O)/C=C/c1cn(-c2ccccc2)nc1-c1ccc2c(c1)OCCO2)C1CCS(=O)(=O)C1 (stereo not shown) | -3.86
38 | Cc1sc2ncn(CC(=O)NCc3ccco3)c(=O)c2c1-c1ccccc1 | -11.8
39 | CC(=O)N1CCN(S(=O)(=O)c2cccc(C(=O)N(Cc3ccccc3)c3ccc(C)cc3)c2)CC1 | -61.2
40 | O=C(Cc1ccc(Br)cc1)OCC(=O)c1ccc2c(c1)OCCO2 | 13.1
41 | O=C(CN1CCN(Cc2ccc(F)cc2)CC1)NCCc1ccccc1 | -13.6
42 | O=C(Nc1ccccn1)c1cccc(S(=O)(=O)N2CCCC2)c1 | 9.44
43 | CCOc1ccc(S(=O)(=O)N2CCC(C(=O)N3CCN(c4ccccc4)CC3)CC2)cc1 | -18
44 | Cc1cccn2c(=O)c3cc(C(=O)NCc4ccco4)c(=N)n(C(C)C)c3nc12 | -77.6

Row | Compound | hERG current change (%, negative = inhibition) at 10uM [%]
45 | Cc1ccccc1Cn1cc(NC(=O)CCCn2nc([N+](=O)[O-])cc2C)cn1 | -7.52
46 | Cc1c(S(=O)(=O)c2ccccn2)c(N)n(Cc2ccccc2)c1C | 0.158
47 | C=CCOc1ccccc1C1C2=C(CC(C)(C)CC2=O)Nc2c1c(=O)n(C)c(=O)n2C (stereo not shown) | -3.8
48 | Cc1ccc(-n2cc(CNCCN3CCOC3=O)c(-c3cccc(C)c3)n2)cc1 | -69.1
49 | COc1ccc(N2CCN(C(=O)c3ccc(S(=O)(=O)NCc4ccco4)cc3)CC2)cc1 | -54.7
50 | O=C(CSc1n[nH]c(-c2ccncc2)n1)NCCc1ccccc1 | 13.2
51 | CCOC(=O)CN(C)Cc1cn[nH]c1-c1ccc2cc(OC)ccc2c1 | -5.34
52 | COc1ccccc1OCCNC(=O)CSC(=S)N1CCCC1 | -4.17
53 | CC(C)(C)OC(=O)N1CCC(c2cc(=O)n3[nH]cc(C(=O)Nc4ccc(F)c(Cl)c4)c3n2)CC1 | 6.92
54 | CCOc1ccc(OCC)c(NC(=O)CN(c2ccc(C)cc2)S(=O)(=O)c2c(C)noc2C)c1 | 3.31
55 | O=C(CCS(=O)(=O)c1ccc(F)cc1)N1CCN(c2ccccc2)CC1 | -23.2
56 | N#Cc1cncc(-c2ccc3c(c2)OCCOCCOCCOCCOCCO3)n1 | -86.9
57 | COc1cccc(C(=O)C2CCCN(C3CCOCC3)C2)c1 (stereo not shown) | -50.4
58 | Cl.O=[N+]([O-])c1ccc(N2CCCNCC2)c2ncccc12 | -64.8
59 | COc1ccc(-n2ncc3c(=O)n(CC(=O)N(C(C)C)C(C)C)cnc32)cc1 | 0.562
60 | COc1ccc(/C=N/OCC(=O)N2CC3(C)CC2CC(C)(C)C3)cc1OC (stereo not shown) | -3.72
61 | CCCCOc1nc2ccccc2c(=O)n1-c1ccccc1 | -11.6
62 | COc1ccc(CNC(=O)CC(C)S(=O)(=O)c2ccc3c(c2)NC(=O)CO3)cc1 (stereo not shown) | 10.1
63 | COc1ccc(CCCNC(=O)C2CCC(=O)N(CCc3cccc(F)c3)C2)cc1 (stereo not shown) | -53.1
64 | NC(=O)CC(NC(=O)c1ccccc1)c1ccc(N2CCN(c3ccccc3)CC2)c([N+](=O)[O-])c1 (stereo not shown) | 1.33

— article PMC4336329 (PLoS ONE, 2015)
